Results reported in PubChem BioAssay AID1159580 (chemical genetic matrix, 2015).
The campaign covered roughly 5,500 compounds. About 2,000 (36%) were called active. Roughly 18% stayed inconclusive and do not appear here. No stated cut-off is given here; in the data, active means normalized growth mostly below about 0.91 (no sharp cut-off); inconclusive means no clear call, values can overlap the other calls; inactive means mostly above about 0.92. This is one part of the list.

Assay: chemical genetic growth profiling, strain panel (AID 1159580);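 further: tested at 20 µM; growth read once vehicle control cultures reached saturation at 30 °C; 1 = growth at the plate median or of vehicle wells; lower values mean less growth of the strain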
Conditions: growth OD

Measured: normalized growth

CC(=O)N[C@@H](Cc1c[nH]c2ccccc12)C(=O)O
inactive: S. cerevisiae deletion strains, locus YJR075W, strain HOC1, active compounds read low 1 | S. cerevisiae deletion strains, locus YKL009W, strain mrt4, active compounds read low 0.981 | S. cerevisiae deletion strains, locus YKL068W, active compounds read low 1.01 | S. cerevisiae deletion strains, locus YKL085W, strain MDH1 (second series), active compounds read low 1.01 | S. cerevisiae deletion strains, locus YKL085W, strain MDH1, active compounds read low 1.01 | S. cerevisiae deletion strains, locus YKL160W, strain elf1, active compounds read low 0.962 | S. cerevisiae deletion strains, locus YKL190W, strain CNB1, active compounds read low 1 | S. cerevisiae deletion strains, locus YKR001C, strain vps1, active compounds read low 1.02 | S. cerevisiae deletion strains, locus YKR026C, strain gcn3, active compounds read low 0.987 | S. cerevisiae deletion strains, locus YKR091W, strain srl3, active compounds read low 0.977 | S. cerevisiae deletion strains, locus YLL001W, strain dnm1, active compounds read low 0.983 | S. cerevisiae deletion strains, locus YLL026W, active compounds read low 0.99 | S. cerevisiae deletion strains, locus YLL041C, strain sdh2, active compounds read low 1 | S. cerevisiae deletion strains, locus YLR027C, strain aat2, active compounds read low 0.994 | S. cerevisiae deletion strains, locus YLR039C, strain RIC1, active compounds read low 1.02 | S. cerevisiae deletion strains, locus YLR058C, strain SHM2, active compounds read low 1.01 | S. cerevisiae deletion strains, locus YLR102C, strain apc9, active compounds read low 1.02 | S. cerevisiae deletion strains, locus YLR113W, strain HOG1, active compounds read low 1 | S. cerevisiae deletion strains, locus YLR221C, strain rsa3, active compounds read low 1.01 | S. cerevisiae deletion strains, locus YLR258W, strain gsy2, active compounds read low 0.967 | S. cerevisiae deletion strains, locus YLR262C, strain YPT6 (second series), active compounds read low 1.02 | S. cerevisiae deletion strains, locus YLR262C, strain YPT6, active compounds read low 1.02 | S. cerevisiae deletion strains, locus YLR268W, strain sec22, active compounds read low 1.04 | S. cerevisiae deletion strains, locus YLR320W, strain mms22, active compounds read low 1.02 | S. cerevisiae deletion strains, locus YLR330W, strain CHS5, active compounds read low 1.01 | S. cerevisiae deletion strains, locus YLR342W, strain FKS1 (second series), active compounds read low 1.04 | S. cerevisiae deletion strains, locus YLR342W, strain FKS1, active compounds read low 0.981 | S. cerevisiae deletion strains, locus YLR357W, strain rsc2, active compounds read low 0.983 | S. cerevisiae deletion strains, locus YLR370C, strain arc18, active compounds read low 0.995 | S. cerevisiae deletion strains, locus YLR371W, strain rom2, active compounds read low 1.03 | S. cerevisiae deletion strains, locus YLR384C, strain iki3, active compounds read low 0.984 | S. cerevisiae deletion strains, locus YLR418C, strain cdc73, active compounds read low 1.07 | S. cerevisiae deletion strains, locus YML016C, strain PPZ1, active compounds read low 1.01 | S. cerevisiae deletion strains, locus YML032C, strain rad52, active compounds read low 1.02 | S. cerevisiae deletion strains, locus YML120C, strain ndi1, active compounds read low 0.989 | S. cerevisiae deletion strains, locus YML124C, strain tub3, active compounds read low 1.02 | S. cerevisiae deletion strains, locus YMR058W, strain fet3, active compounds read low 0.988 | S. cerevisiae deletion strains, locus YMR078C, strain ctf18, active compounds read low 1.02 | S. cerevisiae deletion strains, locus YMR125W, strain sto1, active compounds read low 0.973 | S. cerevisiae deletion strains, locus YMR129W, active compounds read low 0.976 | S. cerevisiae deletion strains, locus YMR205C, strain PFK2, active compounds read low 0.985 | S. cerevisiae deletion strains, locus YMR223W, strain ubp8, active compounds read low 1.02 | S. cerevisiae deletion strains, locus YMR231W, strain pep5, active compounds read low 0.978 | S. cerevisiae deletion strains, locus YMR263W, strain SAP30, active compounds read low 0.998 | S. cerevisiae deletion strains, locus YMR307W, strain GAS1, active compounds read low 0.959 | S. cerevisiae deletion strains, locus YNL067W, strain RPL9B, active compounds read low 1.01 | S. cerevisiae deletion strains, locus YNL071W, strain lat1, active compounds read low 0.99 | S. cerevisiae deletion strains, locus YNL128W, strain TEP1, active compounds read low 1.01 | S. cerevisiae deletion strains, locus YNL153C, strain GIM3, active compounds read low 1.01 | S. cerevisiae deletion strains, locus YNL183C, strain NPR1, active compounds read low 0.886 | S. cerevisiae deletion strains, locus YNL209W, strain ssb2, active compounds read low 0.989 | S. cerevisiae deletion strains, locus YNL233W, strain BNI4, active compounds read low 1.01 | S. cerevisiae deletion strains, locus YNL248C, strain rpa49, active compounds read low 0.98 | S. cerevisiae deletion strains, locus YNL250W, strain rad50, active compounds read low 1 | S. cerevisiae deletion strains, locus YNL271C, strain bni1, active compounds read low 1.03 | S. cerevisiae deletion strains, locus YNL298W, strain CLA4, active compounds read low 1.02 | S. cerevisiae deletion strains, locus YNL307C, strain MCK1, active compounds read low 1.03 | S. cerevisiae deletion strains, locus YNL322C, strain KRE1 (second series), active compounds read low 0.995 | S. cerevisiae deletion strains, locus YNL322C, strain KRE1, active compounds read low 1 | S. cerevisiae deletion strains, locus YNR049C, strain mso1, active compounds read low 0.959 | S. cerevisiae deletion strains, locus YNR052C, strain pop2, active compounds read low 1.01 | S. cerevisiae deletion strains, locus YOL006C, strain TOP1, active compounds read low 1.09 | S. cerevisiae deletion strains, locus YOL012C, strain htz1 0.924 | S. cerevisiae deletion strains, locus YOL147C, strain pex11, active compounds read low 1.02 | S. cerevisiae deletion strains, locus YOR001W, strain rrp6, active compounds read low 1.01 | S. cerevisiae deletion strains, locus YOR061W, strain CKA2, active compounds read low 1.01 | S. cerevisiae deletion strains, locus YOR069W, strain VPS5, active compounds read low 1 | S. cerevisiae deletion strains, locus YOR070C, strain gyp1, active compounds read low 0.996 | S. cerevisiae deletion strains, locus YOR080W, strain dia2, active compounds read low 0.986 | S. cerevisiae deletion strains, locus YOR083W, strain WHI5, active compounds read low 0.97 | S. cerevisiae deletion strains, locus YOR106W, strain vam3, active compounds read low 0.964 | S. cerevisiae deletion strains, locus YOR136W, strain idh2, active compounds read low 1.01 | S. cerevisiae deletion strains, locus YOR144C, strain elg1, active compounds read low 1.02 | S. cerevisiae deletion strains, locus YOR184W, strain ser1, active compounds read low 1.02 | S. cerevisiae deletion strains, locus YOR231W, strain MKK1, active compounds read low 0.994 | S. cerevisiae deletion strains, locus YOR265W, strain rbl2, active compounds read low 1.01 | S. cerevisiae deletion strains, locus YOR270C, strain vph1, active compounds read low 1.01 | S. cerevisiae deletion strains, locus YOR290C, strain snf2, active compounds read low 0.974 | S. cerevisiae deletion strains, locus YOR316C, strain cot1, active compounds read low 1.02 | S. cerevisiae deletion strains, locus YPL051W, strain arl3, active compounds read low 0.989 | S. cerevisiae deletion strains, locus YPL055C, strain LGE1, active compounds read low 1.01 | S. cerevisiae deletion strains, locus YPL078C, strain atp4, active compounds read low 0.978 | S. cerevisiae deletion strains, locus YPL106C, strain sse1, active compounds read low 0.949 | S. cerevisiae deletion strains, locus YPL240C, strain hsp82, active compounds read low 1 | S. cerevisiae deletion strains, locus YPL241C, strain CIN2, active compounds read low 1 | S. cerevisiae deletion strains, locus YPL256C, strain CLN2, active compounds read low 0.99 | S. cerevisiae deletion strains, locus YPR119W, strain clb2, active compounds read low 1.02 | S. cerevisiae deletion strains, locus YPR141C, strain kar3, active compounds read low 1.02 | S. cerevisiae deletion strains, locus YPR163C, strain tif3, active compounds read low 1.04 | S. cerevisiae deletion strains, locus YPR167C, strain met16, active compounds read low 1.01 | S. cerevisiae deletion strains, strain wtn01, active compounds read low 1.01 | S. cerevisiae strains, strain wild type, active compounds read low 1
